# Laboratory results published in PubChem BioAssay AID2716 (Broad Institute, 2010).
# The whole screen tested about 320,000 compounds, of which about 3,300 (1%) were called active. Shown is part of a subset that was picked to be rich in actives. Unmarked numbers belong to inactive results.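 Rule for the calls: active = every valid replicate shows activation above 250% relative to neutral control wells; inactive = the rest, any valid replicate at or below 250%.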
# Test: yeast Mot1-301 growth rescue at high temperature, primary screen, SUMOylation pathway inhibitor project, S. cerevisiae, ATP luminescence, 38.5C (AID 2716);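 note: OY570 slx delta 5 strain wells were the positive control but not used for scaling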
# Conditions: S. cerevisiae Mot1-301 growth rescue, at 18.8 µM, hits give high values, percent above DMSO median, 100 means doubled
row,SMILES,growth rescue
1,O=C(COc1ccccc1[N+](=O)[O-])NC1CC1,1.86%
2,CS(=O)(=O)N(CC(=O)N/N=C/c1ccccn1)c1ccc(Oc2ccccc2)cc1,6.74%
3,Cc1nc2sc(C(c3ccco3)N3CCOCC3)c(O)n2n1 (stereo not drawn),853% (active)
4,C/C(CC(O)(/C=N/O)c1ccccc1)=N\O (stereo not drawn),0.714%
5,CC(C)Cc1nc(N2CCOCC2)c(C#N)c2c1CCC2,469% (active)
6,Cc1ccc(Cc2nnc(SCC(=O)Nc3ccc(C)cc3C)[nH]c2=O)cc1,3.03%
7,Cc1nc2ccccc2n1C(=O)N1CCOCC1,-12.1%
8,COc1cc(/C=N/O)cc(Br)c1OS(=O)(=O)c1ccc(C)cc1,13.1%
9,Cc1sc2ncnc(Sc3nc4ccccc4s3)c2c1C,512% (active)
10,O=C(CN1CCN(c2ccccn2)CC1)Nc1ccc(Br)cc1,5.41%
11,O=C(OC1CCOC1=O)c1cccc(S(=O)(=O)Nc2ccc(F)cc2)c1 (stereo not drawn),535% (active)
12,Cc1ccc(S(=O)(=O)N2CCN(c3ccccc3)CC2)cc1C,11.5%
13,CCCCCCCCCCCCN1[C@@H](CC(C)=O)c2cc(F)cc(F)c2S1(=O)=O,-17.6%
14,COc1cccc(CC(=O)N2CCCC(CCC(=O)N3CCN(c4ccccn4)CC3)C2)c1 (stereo not drawn),15%
15,CCOc1ccc(C(C(=O)NCCOC)N(CCOC)C(=O)CCC(=O)Nc2ccccn2)cc1 (stereo not drawn),0.544%
16,CCN(CC)c1ccc(NC(=O)C2CCC(CNc3c(N4CCCC4)c(=O)c3=O)CC2)c(C)c1 (stereo not drawn),6.64%
17,Cc1ccc(CNC(=O)C2(C(F)(F)F)C/C(=C\Cc3ccccc3)CCCO2)o1 (stereo not drawn),17.2%
18,O=C(O)CCCC(=O)Nc1ccc(Oc2cccc(C(F)(F)F)c2)nc1,-3.63%
19,COc1cccc(CNC(=O)Cn2c(=O)oc3cc(S(=O)(=O)N4CCCCC4)ccc32)c1,4.01%
20,COc1ccccc1CNS(=O)(=O)c1cc2c3c(c1)CCC(=O)N3CCC2,-12.2%
21,Cc1cccc(C)c1NC(=O)CN(C)C(=O)CCC(=O)c1ccccc1,-17.7%
22,CCOC(=O)c1cnc2ccc(F)cc2c1Nc1ccc2c(c1)OCCO2,37%
23,COc1cccc(CNCc2ccc3c(c2)OCO3)c1,-12.1%
24,COc1ccc(CCNC(=O)Cc2ccc(C)cc2)cc1OC,102%

row,SMILES,growth rescue
1,COC(=O)c1cc2nc(-c3ccccc3)cc(C(F)(F)F)n2n1,295% (active)
2,COc1cccc(NC(=O)c2nn(C34CC5CC(CC(C5)C3)C4)cc2[N+](=O)[O-])c1,384% (active)
3,COc1ccc(NC(=O)Cn2c(-c3ccc(OC)cc3)cn(-c3ccc(C)cc3)c2=O)cc1,259%
4,CCOC(=O)C1(Cc2cccc(OC)c2)CCCN(S(=O)(=O)c2cccnc2)C1 (stereo not drawn),568% (active)
5,CCN1CCN(c2sc(S(C)(=O)=O)nc2S(=O)(=O)c2ccc(Cl)cc2)CC1,2.93%
6,COc1ccc(CCNC(=O)/C(C#N)=C2\N=C(NC(=O)c3cccs3)c3ccccc32)cc1,-22.6%
7,Cc1ccc(S(=O)(=O)N(CC(=O)NCCSC2CCCCC2)c2ccccc2F)cc1,1.9%
8,O=C(Nn1cnnc1)c1cc(Cl)ccc1Cl,4.55%
9,COc1ccc(/C=N/NC(=O)Cn2cc(C(F)(F)F)ccc2=O)cc1,0.303%
10,O=C1CC2(CCCCC2)Oc2ccc(OCC(=O)N3CCOCC3)cc21,-29.5%
11,CCc1noc(C)c1C(=O)Oc1ccc(N(C)S(=O)(=O)c2ccc(C)c(C)c2)cc1,-5.53%
12,CC1(C)SC2C(NC(=O)COc3ccccc3)C(=O)N2C1C(=O)O (stereo not drawn),3.56%
13,COc1cc2ccccc2cc1C(=O)Nc1ccc(N2CCOCC2)cc1,4.29%
14,O=C(Nc1ccccc1N1CCN(c2ccccc2)CC1)c1cccc(F)c1,516% (active)
15,N#CCc1ccc(OC(=O)c2cccnc2)cc1,9.1%
16,Cn1c(=O)n(C)c2cc(C(=O)Nc3ccc(Br)cc3)ccc21,15%
17,CCc1cc(C(=O)Nc2nnc(C3CC3)s2)sc1C,-5.84%
18,COc1ccc(N(CC(=O)Nc2cc(OC)ccc2OC)S(=O)(=O)c2c(C)noc2C)cc1,0.112%
19,Cc1cc(C)cc(C(=O)NC2C(=O)N3C(C(=O)O)=C(CSc4nnc(C)s4)CSC23)c1 (stereo not drawn),-7.63%
20,O=C(Nc1ccncc1)c1c(F)cccc1F,-9.16%
21,COc1ccc(CCN2C(=O)N(c3ccc(OC)cc3)C(=O)C2CC(=O)Nc2ccc(OC)cc2)cc1 (stereo not drawn),-12.2%
22,CCOC(=O)C(NC(C)=O)C(=O)Nc1ccc(OC)cc1 (stereo not drawn),5.5%
23,COc1ccccc1Nc1nnc(SC(C)C(=O)NC2CC2)s1 (stereo not drawn),-11.6%
24,COc1ccc(C(C[N+](=O)[O-])n2nc(C)cc2C)cc1 (stereo not drawn),383% (active)

row,SMILES,growth rescue
1,CC1CN(C(=S)Nc2cccc(F)c2)CC(C)O1 (stereo not drawn),-11.7%
2,O=C(O)Cc1ccc(NCc2ccccc2Cl)cc1,67.5%
3,COc1ccc(OC)c(-n2cc3c(=O)n(C)c(=O)n(C)c3c2)c1,2.1%
4,Cc1cc(C(=O)NNC(=O)c2ccccc2O)c(C)o1,-0.00731%
5,COc1ccc(OC)c(CNC(=O)c2cc(=O)[nH]c3ccc(S(=O)(=O)N4CCCC4)cc23)c1,46.7%
6,Cc1cc(=O)oc2c1c(C)nn2-c1ccc(Cl)cc1,-9.75%
7,CN(/C(=N/S(=O)(=O)c1cccs1)c1ccccc1)c1ccc(O)cc1,313%
8,COc1ccc(NC(=O)CSc2nnc(-c3cccs3)n2Cc2ccco2)cc1OC,22.9%
9,Cc1ccc(N2C(=O)C3N=NN(CC(=O)N4N=C(c5cccc6ccccc56)CC4c4ccccc4)C3C2=O)cc1 (stereo not drawn),376% (active)
10,CCCCCCOc1ccc(OC(=O)c2cccnc2)cc1,329% (active)
11,O=C(COC(=O)c1ccc(N2CCCC2=O)cc1)c1ccc(OC(F)F)cc1,-26.3%
12,O=C1CCC/C(=N\NC(=O)NC2CCCCC2)C1,-14.5%
13,NC(N)=NCCCc1cn(CC(=O)N2CCNCC2)nn1,3.99%
14,CCn1c(SCC(=O)N/N=C/c2ccccc2OCC(=O)O)nnc1-c1ccc(C(C)(C)C)cc1,746% (active)
15,CCOC(=O)CCc1c(C)c(C#N)c2[nH]c3ccccc3n2c1=O,-0.685%
16,Cc1ccc(-n2c(SCC(=O)Nc3ccc4c(c3)OCO4)nnc2-c2ccoc2C)cc1,-1.21%
17,CCN(CC)CCCNC(=O)c1cc2c(=O)[nH]c3ccc(C)cc3c2s1,6.48%
18,Cc1cc(C)cc(Oc2c(C(F)(F)F)oc3cc(OCC(=O)O)ccc3c2=O)c1,-7.69%
19,COCCn1c(CN2CCC(Cc3ccccc3)CC2)nc2c1c(=O)n(C)c(=O)n2C,-13.7%
20,Cc1cccc(NC(=O)c2ccc3c(=O)n(CC4CCCO4)c(=S)[nH]c3c2)c1 (stereo not drawn),-20.5%
21,COCCCN1C(=O)c2ccc(C(=O)Nc3ccc(OC)cc3OC)cc2C1=O,994% (active)
22,CN(C)c1nc(=Nc2cccc(Cl)c2)ss1,331% (active)
23,CCc1ccccc1NC1c2ccccc2C(=O)N1c1cccnc1 (stereo not drawn),462% (active)
24,O=C(CN1CCCCC1)N1c2ccccc2Sc2ccc(C(F)(F)F)cc21,1.37%

row,SMILES,growth rescue
1,Cc1ccc(S(=O)(=O)CCC(=O)OCC(=O)N(C)C2CCS(=O)(=O)C2)cc1 (stereo not drawn),366% (active)
2,CCN(CC)C(=O)CSc1nnc(CNc2ccc(F)cc2)n1Cc1ccco1,543% (active)
3,COC(=O)c1cccc(N(C(=O)CNC(=O)c2cccs2)C(C(=O)NCC2CCCO2)c2ccc(OC)c(OC)c2)c1 (stereo not drawn),-4.04%
4,CCN(CC)C(=O)C(=O)Nc1cccc(Br)c1,1.06%
5,NC(=O)c1nnsc1-c1ccc(-c2snnc2C(N)=O)cc1,18.5%
6,COC(=O)CCCC1=CC2=CC(=O)C(C)(OC(=O)c3cccs3)C(=O)C2=CN1CC1CC1 (stereo not drawn),414%
7,CCC(CO)Oc1cc(NCc2ccccc2)c2ncn(C3CCCC3)c2c1 (stereo not drawn),9.9%
8,Cc1cc(S(=O)(=O)c2cc3ccc(O)c(C)c3oc2=O)ccc1F,2.17%
9,CCc1ccc(C(=O)COC(=O)c2ccco2)cc1,2.04%
10,COc1ccccc1C(=O)NCC(=O)OCC(=O)Nc1nnc(-c2ccccc2)o1,0.619%
11,CCC(C)[C@H]1COCCS(=O)(=O)N1Cc1ccc(C)cc1 (stereo partly drawn),881% (active)
12,CCN(C(=O)COC(=O)Cc1c(F)cccc1Cl)c1c(N)n(Cc2ccccc2)c(=O)[nH]c1=O,-1.24%
13,O=C(O)c1cnn2c(C(F)(F)F)cc(-c3ccccc3)nc12,310% (active)
14,Nc1nonc1-n1nnc(C(=O)N/N=C/c2cc(Br)ccc2O)c1CSC1=NCCS1,-10.1%
15,CCCCn1c(N)c(N(CC(C)C)C(=O)c2cccc(S(=O)(=O)N3CCN(C(C)=O)CC3)c2)c(=O)[nH]c1=O,-9.04%
16,COc1cccc2sc3cc(NCC[C@@H]4CCCN4C)ccc3c(=O)c12,4.78%
17,Cc1ccc(C)c(OCCC(=O)OCC(=O)c2ccc3c(c2)NC(=O)CO3)c1,0.132%
18,Cc1ccc(Nc2nc(CSc3nnnn3-c3ccccc3)cc(=O)[nH]2)cc1,3.22%
19,COc1ccc(CCNC(=O)COC(=O)C2CC2C)cc1 (stereo not drawn),4.29%
20,CCC(=C/c1sc2ccc3ccccc3c2[n+]1C)/C=C1\Sc2ccc3ccccc3c2N1C,6.07%
21,N#CCCN1CCN(S(=O)(=O)c2ccc(S(=O)(=O)NC3CCCCC3)cc2)CC1,111%
